T cruzi growth-1 = T. cruzi proliferation inhibition; actives 5.9% (n = 77,000); T. cruzi beta-gal in NIH3T3, GalScreen luminescence, 90 h; inhibition, % at 8.34 µM;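 active = mean inhibition above about 93%, with at least 55% of replicates each passing it, limit read from the data, passing the limit was not always enough; inconclusive = only one of those two conditions holds; inactive = neither condition holds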
Pf Dd2 growth = P. falciparum Dd2 growth inhibition | activity change, % at 10 µM | AID 1159554 | actives 2.3% (n = 94,000) | SYBR Green, 72 h; active compounds read low; in the data active = activity change below about -80%; inconclusive = no clear call, values can overlap the other calls
C diff HTS = blocks growth of Clostridium difficile | Clostridium difficile clinical isolate growth, OD600, 24 h; active compounds read low | growth activity, negative = inhibition, % at 16 µg/mL (by protocol) | actives 0.25% (n = 86,000) | AID 1259249;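 active = mean growth activity at or below -80% and every replicate also at or below -80%; inconclusive = mean at or below -80% but some replicate above -80%; inactive = mean growth activity above -80%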;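 also: 0% = DMSO wells and -100% = levofloxacin 16 µg/mL wells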
T cruzi growth-2 = Trypanosoma cruzi proliferation inhibition; shares compounds with T cruzi growth-1; T. cruzi beta-gal in NIH3T3, GalScreen luminescence, 90 h; inhibition, % at 8.35 µM; actives 72% (n = 5,600); AID 651739;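 active = mean replicate inhibition above about 95% and at least 55% of replicates individually reaching it, limit read from the data; inconclusive = only one of the two criteria is met; inactive = neither criterion is met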
T cruzi growth-3 = blocks T. cruzi growth in NIH3T3 host cells. actives 21% (n = 5,600). AID 651740. inhibition, % at 2.09 µM. shares compounds with T cruzi growth-1. T. cruzi beta-gal in NIH3T3, GalScreen luminescence, 90 h;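 active = mean inhibition above about 95%, with at least 55% of replicates also reaching it, limit read from the data; inconclusive = meets just one of the two conditions; inactive = meets neither condition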;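 also: plate controls were neutral control median for no effect and positive control median for full effect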
3T3 cytotox = cytotoxicity in mouse NIH/3T3 fibroblasts. shares compounds with T cruzi growth-1. NIH/3T3 viability, CellTiter-Glo ATP luminescence, 90 h. cytotoxicity (signal decrease), % at 8.35 µM. actives 14% (n = 5,600). AID 651742;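 active = mean signal decrease across replicates above about 35% based on untreated-well scatter, with enough replicates individually passing, limit read from the data; inconclusive = no rule stated though some were filed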;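 also: 0% = median of neutral control wells and 100% = median of positive control wells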
3T3 cytotox 2 = NIH/3T3 (mouse) viability loss. NIH/3T3 viability, CellTiter-Glo ATP luminescence, 90 h. inhibition, % at 24.9 µM. actives 56% (n = 5,600). shares compounds with T cruzi growth-1;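 active = mean loss of cell viability signal at or above a set limit, and enough replicates individually reaching it; inconclusive = meets only the mean limit or only the replicate share; inactive = meets neither condition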;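 also: 0% = median of neutral control wells and 100% = median of positive control wells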
* = called active by the depositor; ? = inconclusive; . = no result shown. The list is not random: actives were taken first. Their share in the collection is about 6.7%.

SMILES	T cruzi growth-1	Pf Dd2 growth	C diff HTS	T cruzi growth-2	T cruzi growth-3	3T3 cytotox	3T3 cytotox 2
C[C@H](CO)N1C[C@H](C)[C@H](CN(C)C(=O)Nc2cccc3ccccc23)OCCCC[C@H](C)Oc2ccc(NC(=O)Nc3ccc(F)cc3)cc2C1=O	?	-48.3	-3.1	100.8*	70.6	0.4	0.1
CCC(=O)N1CC2(C1)CN(Cc1ccccc1Cl)[C@@H](CO)c1c2c2ccc(OC)cc2n1C	.	-73.0	18.9	.	.	.	.
O=C(C[C@H]1CC[C@@H]2[C@H](COC[C@H](O)CN2Cc2ccc(Cl)cc2)O1)NCc1cccc(F)c1	.	16.9	16.4	.	.	.	.
N#C[C@@H]1[C@@H](c2ccc(-c3cccc(F)c3)cc2)[C@H](CO)N1S(=O)(=O)c1cccc(F)c1	99.0*	-52.9	-11.7	102.4*	82.3	40.9*	106.8*
Cn1cnc(S(=O)(=O)N2CC[C@@H]3[C@H](CO)Nc4ccc(C#Cc5ccc(F)cc5)cc4[C@@H]32)c1	9.2	-10.4	4.3	.	.	.	.
COC(=O)C[C@H]1CC[C@@H]2[C@H](COc3ccc(NC(=O)Nc4ccc(Cl)cc4)cc3C(=O)N2C)O1	52.6	-1.4	5.8	.	.	.	.
CO[C@H]1CN(C)C(=O)c2cc(NC(=O)c3cnccn3)ccc2OC[C@H](C)N(CCc2ccccc2)C[C@@H]1C	.	-47.7	.	.	.	.	.
CN1C(=O)c2cc(NC(=O)Nc3ccccc3F)ccc2OC[C@@H]2O[C@H](CC(=O)NCc3ccc(-c4ccccc4)cc3)CC[C@H]21	74.0	-70.7	0.1	.	.	.	.
O=C(C[C@@H]1C[C@H]2c3cc(NC(=O)NC4CCCC4)ccc3O[C@H]2[C@H](CO)O1)NCc1ccc(-c2ccccc2)cc1	100.4*	-18.5	-3.8	104.8*	?	-11.5	51.4*
COc1ccccc1NC(=O)N1C[C@@H](O)COC[C@@H]2O[C@@H](CC(=O)NCCc3ccccc3)CC[C@H]21	18.8	-0.7	.	.	.	.	.
N#C[C@H]1[C@@H](c2ccc(C3=CCCCC3)cc2)[C@@H](CO)N1S(=O)(=O)c1cccc(F)c1	104.5*	-15.3	2.6	101.2*	86.2	44.5*	65.4*
C[C@@H]1CN([C@H](C)CO)C(=O)Cc2cc(N(C)C)ccc2O[C@@H]1CN(C)Cc1ccc2c(c1)OCO2	-17.4	30.1	.	.	.	.	.
CC(C)CC#Cc1ccc2c(c1)O[C@H](CN(C)C(=O)c1ccccc1)[C@H](C)CN([C@H](C)CO)S2(=O)=O	.	-59.7	16.9	.	.	.	.
CN(C)C(=O)c1ccc(-c2ccc([C@@H]3[C@H]4CN(C(=O)C5CCCC5)CCCCN4[C@H]3CO)cc2)cc1	114.3*	9.5	-12.8	80.1	59.6	37.6*	37.6*
Cn1cnc(S(=O)(=O)N[C@H]2C=C[C@@H](CC(=O)Nc3ccc(-c4ccccc4)cc3)O[C@H]2CO)c1	-17.1	35.0	.	.	.	.	.
COc1ccc(S(=O)(=O)N(C)C[C@H]2OCCCC[C@@H](C)Oc3ccc(NC(=O)CCC(F)(F)F)cc3C(=O)N([C@H](C)CO)C[C@@H]2C)cc1	53.4	-24.2	-5.5	.	.	.	.
Cc1ccc(S(=O)(=O)N(C)C[C@@H]2OCCCC[C@@H](C)Oc3ccc(NS(C)(=O)=O)cc3C(=O)N([C@@H](C)CO)C[C@H]2C)cc1	16.7	-28.9	-0.2	.	.	.	.
C[C@@H]1CN([C@H](C)CO)S(=O)(=O)c2ccc(/C=C/c3ccccc3)cc2O[C@H]1CN(C)C(=O)Nc1ccc(F)cc1	125.5*	-81.7*	19.2	108.7*	95.0	44.5*	89.4*
CC(C)CC#Cc1ccc2c(c1)O[C@H](CN(C)C(=O)c1ccccc1F)[C@@H](C)CN([C@@H](C)CO)S2(=O)=O	102.6*	-70.2	8.3	102.6*	?	13.2	105.1*
COc1ccc(S(=O)(=O)Nc2ccc3c(c2)C(=O)N([C@H](C)CO)C[C@H](C)[C@@H](CN(C)S(=O)(=O)c2ccc(Cl)cc2)OCCCC[C@@H](C)O3)cc1	101.2*	-25.2	-6.8	108.1*	27.7	5.5	36.5*
C[C@H]1CN([C@@H](C)CO)C(=O)c2cccc(NC(=O)c3cnccn3)c2O[C@H]1CN(C)C(=O)Nc1ccc2c(c1)OCO2	17.4	1.1	.	.	.	.	.
C[C@H](CO)N1C[C@H](C)[C@@H](CN(C)S(C)(=O)=O)OCCCC[C@H](C)Oc2ccc(NS(=O)(=O)c3ccc(F)cc3)cc2C1=O	-48.9	-32.4	-6.3	.	.	.	.
COc1ccc(S(=O)(=O)N(C)C[C@H]2Oc3ccc(NS(=O)(=O)c4cn(C)cn4)cc3C(=O)N([C@H](C)CO)C[C@H]2C)cc1	33.6	18.6	.	.	.	.	.
C[C@H]1CCCCO[C@@H](CN(C)C(=O)Nc2ccc3c(c2)OCO3)[C@@H](C)CN([C@@H](C)CO)C(=O)c2cc(NS(C)(=O)=O)ccc2O1	-48.7	-37.5	4.5	.	.	.	.
COc1ccc(CN(C)C[C@H]2OCCCC[C@H](C)Oc3ccc(NC(=O)Nc4ccccc4)cc3C(=O)N([C@@H](C)CO)C[C@@H]2C)cc1	106.3	25.0	3.9	.	.	.	.
SMILES	T cruzi growth-1	Pf Dd2 growth	C diff HTS	T cruzi growth-2	T cruzi growth-3	3T3 cytotox	3T3 cytotox 2
COc1ccc2c3c(n(C)c2c1)[C@@H](CO)NCC31CCN(C(C)=O)CC1	.	20.9	-0.3	.	.	.	.
CCCNC(=O)Nc1ccc2c(c1)OC[C@H](C)N(Cc1cccnc1)C[C@H](C)[C@@H](OC)CN(C)C2=O	.	-33.1	-2.2	.	.	.	.
O=C(C[C@H]1CC[C@H]2[C@@H](COC[C@H](O)CN2Cc2cc(F)ccc2F)O1)N[C@@H]1CCN(Cc2ccccc2)C1	96.0*	-60.1	15.7	80.3	57.6	1.2	?
COc1ccc(S(=O)(=O)N(C)C[C@@H]2Oc3c(NC(=O)Nc4cccc5ccccc45)cccc3C(=O)N([C@H](C)CO)C[C@H]2C)cc1	57.7	-30.6	3.9	.	.	.	.
O=C(c1ccncc1)N1C[C@@H]2[C@H](c3ccccc31)[C@@H](CO)N2C(=O)c1ccncc1	33.4	31.3	4.9	.	.	.	.
CCCC#Cc1ccc2c(c1)O[C@@H](CN(C)C(=O)C1CCC1)[C@H](C)CN([C@H](C)CO)S2(=O)=O	86.6	-40.8	-7.7	.	.	.	.
O=C(C1CCC1)N1CCCCN2[C@H](C1)[C@H](c1ccc(C#CC3CCCC3)cc1)[C@@H]2CO	103.3*	15.4	11.6	108.0*	53.9	27.1	104.0*
Cc1ccc(-c2ccc([C@@H]3[C@H](CO)N4CCCCN(C(=O)Nc5ccccc5)C[C@@H]34)cc2)cc1	?	-9.2	-91.7*	104.7*	106.1*	119.8*	104.9*
C[C@@H]1CN([C@H](C)CO)C(=O)c2c(c3ccccc3n2C)-c2ccccc2CO[C@@H]1CN(C)S(C)(=O)=O	13.0	16.8	.	.	.	.	.
C[C@H]1CN([C@@H](C)CO)C(=O)c2cccc(NC(=O)NC3CCCCC3)c2O[C@@H]1CN(C)Cc1ccc(Cl)c(Cl)c1	79.8	0.5	16.7	.	.	.	.
COc1ccccc1CNC(=O)C[C@H]1C[C@@H]2c3cc(NC(=O)CC4CC4)ccc3O[C@@H]2[C@H](CO)O1	-19.6	0.1	1.0	.	.	.	.
